The compounds below were run against Focal adhesion kinase 1 (Homo sapiens) (UniProt Q05397). Settings: at 10 µM.
Focal adhesion kinase 1 (Homo sapiens), sequence (Q05397 2-1052 limits assumed): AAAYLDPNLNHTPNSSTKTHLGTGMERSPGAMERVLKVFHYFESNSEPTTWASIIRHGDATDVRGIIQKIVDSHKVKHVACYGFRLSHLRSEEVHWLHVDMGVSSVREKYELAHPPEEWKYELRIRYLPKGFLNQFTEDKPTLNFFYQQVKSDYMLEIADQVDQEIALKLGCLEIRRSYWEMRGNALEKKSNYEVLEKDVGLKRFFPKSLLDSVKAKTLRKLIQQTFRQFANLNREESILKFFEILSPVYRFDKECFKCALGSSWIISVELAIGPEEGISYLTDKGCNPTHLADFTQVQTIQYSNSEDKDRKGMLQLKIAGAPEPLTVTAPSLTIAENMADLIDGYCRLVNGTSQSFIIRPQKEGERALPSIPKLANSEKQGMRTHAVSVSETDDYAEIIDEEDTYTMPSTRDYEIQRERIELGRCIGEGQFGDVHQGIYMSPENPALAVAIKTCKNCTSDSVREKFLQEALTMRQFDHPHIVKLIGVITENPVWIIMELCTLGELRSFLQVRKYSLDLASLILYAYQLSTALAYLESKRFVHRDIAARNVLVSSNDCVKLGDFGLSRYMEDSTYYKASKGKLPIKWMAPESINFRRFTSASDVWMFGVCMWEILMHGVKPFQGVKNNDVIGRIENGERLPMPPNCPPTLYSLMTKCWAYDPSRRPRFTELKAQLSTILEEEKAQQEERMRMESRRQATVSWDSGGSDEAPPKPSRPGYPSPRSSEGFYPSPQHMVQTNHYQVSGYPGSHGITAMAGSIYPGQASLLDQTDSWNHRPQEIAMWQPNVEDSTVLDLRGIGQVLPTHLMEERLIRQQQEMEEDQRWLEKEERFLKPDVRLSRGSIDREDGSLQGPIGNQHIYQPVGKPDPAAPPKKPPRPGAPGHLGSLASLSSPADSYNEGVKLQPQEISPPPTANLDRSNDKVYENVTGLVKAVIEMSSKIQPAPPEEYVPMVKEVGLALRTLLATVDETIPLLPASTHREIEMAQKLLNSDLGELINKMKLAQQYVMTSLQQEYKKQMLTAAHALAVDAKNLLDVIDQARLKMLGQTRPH

SMILES	residual activity
Nc1n[nH]c2nc3ccccc3nc12	83%
CC(C)(C)c1nc2c3ccc(F)cc3c3c(=O)[nH]ccc3c2[nH]1	9%
O=C(O)/C=C/c1cc(Br)c(Br)c(Br)c1Br	98%
O=C(CCCc1ccc(-c2ccccc2F)cc1)Nc1ccc(O)cc1	112%
CCCC(=O)Oc1ccc2[nH]c(C(=O)c3cc4ccccc4[nH]3)cc2c1	79%
N#C/C(=C1/Nc2ccccc2S1)c1ccnc(NCCc2cccnc2)n1	60%
COc1cc2nccc(Oc3ccc(NC(=O)Nc4cc(C)on4)c(Cl)c3)c2cc1OC	35%
Nc1nc(Nc2ccc(S(N)(=O)=O)cc2)nn1C(=O)c1c(F)cccc1F	52%
O=S(=O)(NCCNC/C=C/c1ccc(Br)cc1)c1cccc2cnccc12	30%
O=C1Nc2ccccc2/C1=C\c1c(Cl)[nH]c2ccccc12	85%
CC(C)[C@H](CO)Nc1nc(Nc2cc(N)cc(Cl)c2)c2ncn(C(C)C)c2n1	3%
O=C(Nc1nc2ccccc2n1CCN1CCOCC1)c1cccc([N+](=O)[O-])c1	87%

Source: ChEMBL document CHEMBL2218924, “A broad activity screen in support of a chemogenomic map for kinase signalling research and drug discovery” (Biochem J, 2013)
